Laboratory results reported in PubChem BioAssay AID1159580 (chemical genetic matrix, 2015).
“And” between values parts separate entries of the source, which are not always exact repeats. Identical values can stand only once. Among all 5,500 compounds or so, about 2,000 (36%) were called active. Inconclusive results (about 18%) are left out. Cut-off read from the data, not from the text of the source: active = normalized growth mostly below about 0.91 (no sharp cut-off); inconclusive = no clear call, values can overlap the other calls; inactive = mostly above about 0.92. The list shows a part of the results.

Assay: chemical genetic growth profiling, strain panel (AID 1159580);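 note: tested at 20 µM; growth read once vehicle control cultures reached saturation at 30 °C; 1 = growth at the plate median or of vehicle wells; lower values mean less growth of the strain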
Conditions: growth OD

Measured: normalized growth

CN(C)C(=O)Oc1ccc[n+](C)c1
inactive: S. cerevisiae deletion strains, locus YJR075W, strain HOC1, hits give low values 1 | S. cerevisiae deletion strains, locus YKL009W, strain mrt4, hits give low values 1.01 | S. cerevisiae deletion strains, locus YKL068W, hits give low values 1.02 | S. cerevisiae deletion strains, locus YKL085W, strain MDH1 (second series), hits give low values 1.01 | S. cerevisiae deletion strains, locus YKL085W, strain MDH1, hits give low values 1.01 | S. cerevisiae deletion strains, locus YKL160W, strain elf1, hits give low values 1 | S. cerevisiae deletion strains, locus YKL190W, strain CNB1, hits give low values 1.02 | S. cerevisiae deletion strains, locus YKR001C, strain vps1, hits give low values 1.01 | S. cerevisiae deletion strains, locus YKR026C, strain gcn3, hits give low values 1.01 | S. cerevisiae deletion strains, locus YKR091W, strain srl3, hits give low values 0.997 | S. cerevisiae deletion strains, locus YLL001W, strain dnm1, hits give low values 0.996 | S. cerevisiae deletion strains, locus YLL026W, hits give low values 0.999 | S. cerevisiae deletion strains, locus YLL041C, strain sdh2, hits give low values 1 | S. cerevisiae deletion strains, locus YLR027C, strain aat2, hits give low values 0.999 | S. cerevisiae deletion strains, locus YLR039C, strain RIC1, hits give low values 1.05 | S. cerevisiae deletion strains, locus YLR058C, strain SHM2, hits give low values 1.03 | S. cerevisiae deletion strains, locus YLR102C, strain apc9, hits give low values 1.01 | S. cerevisiae deletion strains, locus YLR113W, strain HOG1, hits give low values 1.05 | S. cerevisiae deletion strains, locus YLR221C, strain rsa3, hits give low values 0.997 | S. cerevisiae deletion strains, locus YLR258W, strain gsy2, hits give low values 1 | S. cerevisiae deletion strains, locus YLR262C, strain YPT6 (second series), hits give low values 1.01 | S. cerevisiae deletion strains, locus YLR262C, strain YPT6, hits give low values 1.06 | S. cerevisiae deletion strains, locus YLR268W, strain sec22, hits give low values 1.01 | S. cerevisiae deletion strains, locus YLR320W, strain mms22, hits give low values 1.01 | S. cerevisiae deletion strains, locus YLR330W, strain CHS5, hits give low values 1.01 | S. cerevisiae deletion strains, locus YLR342W, strain FKS1 (second series), hits give low values 1.06 | S. cerevisiae deletion strains, locus YLR342W, strain FKS1, hits give low values 1.01 | S. cerevisiae deletion strains, locus YLR357W, strain rsc2, hits give low values 1 | S. cerevisiae deletion strains, locus YLR370C, strain arc18, hits give low values 1.01 | S. cerevisiae deletion strains, locus YLR371W, strain rom2, hits give low values 1.01 | S. cerevisiae deletion strains, locus YLR384C, strain iki3, hits give low values 1.01 | S. cerevisiae deletion strains, locus YLR418C, strain cdc73, hits give low values 1.03 | S. cerevisiae deletion strains, locus YML016C, strain PPZ1, hits give low values 1.01 | S. cerevisiae deletion strains, locus YML032C, strain rad52, hits give low values 1.01 | S. cerevisiae deletion strains, locus YML120C, strain ndi1, hits give low values 1 | S. cerevisiae deletion strains, locus YML124C, strain tub3, hits give low values 1.04 | S. cerevisiae deletion strains, locus YMR058W, strain fet3, hits give low values 0.994 | S. cerevisiae deletion strains, locus YMR078C, strain ctf18, hits give low values 1.01 | S. cerevisiae deletion strains, locus YMR125W, strain sto1, hits give low values 1 | S. cerevisiae deletion strains, locus YMR129W, hits give low values 1 | S. cerevisiae deletion strains, locus YMR205C, strain PFK2, hits give low values 1.02 | S. cerevisiae deletion strains, locus YMR223W, strain ubp8, hits give low values 1.05 | S. cerevisiae deletion strains, locus YMR231W, strain pep5, hits give low values 1 | S. cerevisiae deletion strains, locus YMR263W, strain SAP30, hits give low values 1.01 | S. cerevisiae deletion strains, locus YMR307W, strain GAS1, hits give low values 1.04 | S. cerevisiae deletion strains, locus YNL067W, strain RPL9B, hits give low values 1.01 | S. cerevisiae deletion strains, locus YNL071W, strain lat1, hits give low values 1 | S. cerevisiae deletion strains, locus YNL153C, strain GIM3, hits give low values 0.986 | S. cerevisiae deletion strains, locus YNL175C, strain NOP13, hits give low values 0.972 | S. cerevisiae deletion strains, locus YNL183C, strain NPR1, hits give low values 0.981 | S. cerevisiae deletion strains, locus YNL197C, strain WHI3, hits give low values 0.961 | S. cerevisiae deletion strains, locus YNL209W, strain ssb2, hits give low values 1 | S. cerevisiae deletion strains, locus YNL224C, strain SQS1, hits give low values 0.982 | S. cerevisiae deletion strains, locus YNL233W, strain BNI4, hits give low values 1 | S. cerevisiae deletion strains, locus YNL248C, strain rpa49, hits give low values 0.996 | S. cerevisiae deletion strains, locus YNL250W, strain rad50, hits give low values 1.02 | S. cerevisiae deletion strains, locus YNL271C, strain bni1, hits give low values 1.02 | S. cerevisiae deletion strains, locus YNL298W, strain CLA4, hits give low values 1.02 | S. cerevisiae deletion strains, locus YNL307C, strain MCK1, hits give low values 1.02 | S. cerevisiae deletion strains, locus YNL322C, strain KRE1 (second series), hits give low values 1 | S. cerevisiae deletion strains, locus YNR049C, strain mso1, hits give low values 1 | S. cerevisiae deletion strains, locus YNR052C, strain pop2, hits give low values 1.02 | S. cerevisiae deletion strains, locus YOL006C, strain TOP1, hits give low values 0.966 | S. cerevisiae deletion strains, locus YOL012C, strain htz1 0.894 | S. cerevisiae deletion strains, locus YOL147C, strain pex11, hits give low values 1.02 | S. cerevisiae deletion strains, locus YOR001W, strain rrp6, hits give low values 0.985 | S. cerevisiae deletion strains, locus YOR061W, strain CKA2, hits give low values 1.02 | S. cerevisiae deletion strains, locus YOR069W, strain VPS5, hits give low values 1.02 | S. cerevisiae deletion strains, locus YOR070C, strain gyp1, hits give low values 1 | S. cerevisiae deletion strains, locus YOR080W, strain dia2, hits give low values 1.03 | S. cerevisiae deletion strains, locus YOR083W, strain WHI5 (second series), hits give low values 0.968 | S. cerevisiae deletion strains, locus YOR083W, strain WHI5, hits give low values 0.999 | S. cerevisiae deletion strains, locus YOR106W, strain vam3, hits give low values 1 | S. cerevisiae deletion strains, locus YOR136W, strain idh2, hits give low values 1.02 | S. cerevisiae deletion strains, locus YOR144C, strain elg1, hits give low values 1.01 | S. cerevisiae deletion strains, locus YOR184W, strain ser1, hits give low values 1.01 | S. cerevisiae deletion strains, locus YOR231W, strain MKK1, hits give low values 1.03 | S. cerevisiae deletion strains, locus YOR265W, strain rbl2, hits give low values 1.01 | S. cerevisiae deletion strains, locus YOR270C, strain vph1, hits give low values 0.993 | S. cerevisiae deletion strains, locus YOR290C, strain snf2, hits give low values 1 | S. cerevisiae deletion strains, locus YOR316C, strain cot1, hits give low values 1.02 | S. cerevisiae deletion strains, locus YPL051W, strain arl3, hits give low values 1 | S. cerevisiae deletion strains, locus YPL055C, strain LGE1, hits give low values 1 and 1.04 | S. cerevisiae deletion strains, locus YPL078C, strain atp4, hits give low values 0.999 | S. cerevisiae deletion strains, locus YPL106C, strain sse1, hits give low values 1.01 | S. cerevisiae deletion strains, locus YPL240C, strain hsp82, hits give low values 1 | S. cerevisiae deletion strains, locus YPL241C, strain CIN2, hits give low values 0.991 | S. cerevisiae deletion strains, locus YPL256C, strain CLN2, hits give low values 1 | S. cerevisiae deletion strains, locus YPR119W, strain clb2, hits give low values 1.01 | S. cerevisiae deletion strains, locus YPR141C, strain kar3, hits give low values 1.02 | S. cerevisiae deletion strains, locus YPR163C, strain tif3, hits give low values 1.02 | S. cerevisiae deletion strains, locus YPR167C, strain met16, hits give low values 1.01 | S. cerevisiae deletion strains, strain wtn01, hits give low values 1.01 | S. cerevisiae strains, strain wild type, hits give low values 1.02
